Test results as given in PubChem BioAssay (NCATS).
“And” between values parts separate entries of the source, which are not always exact repeats. Identical values can stand only once. Inconclusive results are not listed. The source made the active and inactive calls. Calls come from the whole dose curve; as a rule, active = well fitted activation curve with a large enough effect in the signal ratio; inconclusive = small, poorly fitted or top-dose-only effect, or effect the other way, or a change in a side signal; inactive = flat fitted curve, though single readings scatter; the % refers to the signal ratio.

test: qHTS assay for small molecule agonists of the antioxidant response element (ARE) signaling pathway (AID 651741); conditions: HepG2 ARE-bla reporter, beta-lactamase FRET ratio, 16 h; series mostly up to 96 µM
In short: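 HepG2 ARE-bla cells plated at 2,000 cells/well and incubated 5 h at 37 C/5% CO2 received 23 nL compound in DMSO. After 16 h at 37 C, LiveBLAzer B/G FRET substrate was applied for 2 h at room temperature and fluorescence read.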
Potency is the fitted concentration of half-maximal effect.

Structure (SMILES) | Potency
CO/N=C(/C(=O)N[C@@H]1C(=O)N2C(C(=O)O)=C(COC(N)=O)CS[C@H]12)c1ccco1 | 42.2 µM (active)
C[C@H](CCC(=O)O)[C@H]1CC[C@H]2[C@@H]3CC[C@@H]4C[C@H](O)CC[C@]4(C)[C@H]3C[C@H](O)[C@]12C | 66.8 µM (active)
Cc1ncc[nH]1 | inactive
Cc1ccc(S(=O)(=O)NCl)cc1 | inactive
O=c1n(CC2CO2)c(=O)n(CC2CO2)c(=O)n1CC1CO1 (stereo unspecified) | 7.5 µM (active) and 6.86 µM (active)
CC(C)(C)CC(C)(C)c1ccc(OCCO)cc1 | 37.6 µM (active)
